One test relates to Staphylococcus aureus. The note with it: Concentration 32 ug.mL-1; ASSAY_TEST Inhibition of Bacterial Growth; detection method Absorption (OD600); MEDIA CAMHB; plate type 384well; NBS; CORNING #3640; time 18 hr.
The test system of a further test is Escherichia coli. The conditions noted are these: Concentration 32 ug.mL-1; ASSAY_TEST Inhibition of Bacterial Growth; detection method Absorption (OD600); MEDIA CAMHB; plate type 384well; NBS; CORNING #3640; time 18 hr.

Results with a measured potency or affinity are listed apart.

`COc1ccc2c(c1)C(=O)C(=Cc1cnccc1OC)CC2`: the Inhibition in the test with Staphylococcus aureus was 16.33%; with Escherichia coli, 1.39%.

Consider `COc1ccc2c(c1)CCC(=Cc1ccc(OC)nc1)C2=O`, for which the results for the Inhibition in the test with Staphylococcus aureus and in the test on Escherichia coli were -4.04% and 1.52%, respectively.

Take `COc1ccc2c(c1)C(=O)C(=Cc1cccnc1Cl)CC2.Cl`: the values for the Inhibition in the test on Staphylococcus aureus and in the test on Escherichia coli were 20.04% and 2.21%, respectively.

Take `COc1ccc2c(c1)CCC(=Cc1ccccn1)C2=O`: the Inhibition in the test with Staphylococcus aureus came out at 14.37%; in the test on Escherichia coli, 1.84%.

Regarding `COc1ccc2c(c1)C(=O)C(=Cc1cncc(Br)c1)CC2`, the Inhibition worked out at 75.2% in the test with Staphylococcus aureus and 2% with Escherichia coli.

In the case of `CC(C)(C)OC(=O)N1CC(=Cc2ccco2)C(=O)/C(=C/c2ccco2)C1`, the Inhibition in the test on Staphylococcus aureus turned out to be 17.59%; with Escherichia coli, 1.8%.

With `COc1ccc2c(c1)CCC(=Cc1ccco1)C2=O`, the results for the Inhibition in the test on Staphylococcus aureus and in the test with Escherichia coli were 19.21% and 7.9%, respectively.

As for `COc1ccc2c(c1)CCC(=Cc1cccnc1Cl)C2=O`, the Inhibition is recorded as 1.26% in the test with Staphylococcus aureus and -0.89% with Escherichia coli.

Consider `COc1ccc2c(c1)CCC(=Cc1cnccc1OC)C2=O`, for which the Inhibition in the test with Staphylococcus aureus was 0.49%; in the test with Escherichia coli, -6.17%.

For the compound `COc1cc2c(cc1OC)C(=O)C(=Cc1ccco1)CC2`, the Inhibition in the test on Staphylococcus aureus stood at 23.29%; with Escherichia coli, 6.96%.

As to `COc1ccc2c(c1)C(=O)C(=Cc1cccnc1Br)CC2`, the values for the Inhibition with Staphylococcus aureus and with Escherichia coli were 5.72% and 0.26%, respectively.

For the compound `COc1ccc2c(c1)CCC(=Cc1cccnc1)C2=O`, the Inhibition in the test with Staphylococcus aureus stood at 11.8%; with Escherichia coli, 5.55%.

As to `COc1ccc2c(c1)C(=O)C(=Cc1cccnc1OC)CC2`, the figures for the Inhibition in the test with Staphylococcus aureus and with Escherichia coli were 16.7% and 4.57%, respectively.

Consider `COc1cccc2c1CCC(=Cc1ccoc1)C2=O`, for which the Inhibition is 21.03% in the test on Staphylococcus aureus and -0.51% in the test on Escherichia coli.

Consider `COc1ccc2c(c1)C(=O)C(=Cc1ccccn1)CC2`, for which the Inhibition in the test on Staphylococcus aureus was determined as 11.08%; in the test on Escherichia coli it was 3.58%.

As to `COc1cccc2c1CCC(=Cc1ccco1)C2=O`, the Inhibition turned out to be 13.6% in the test with Staphylococcus aureus and 5.5% with Escherichia coli.

As to `COc1ccc2c(c1)C(=O)C(=Cc1cccc(C=C3CCc4ccc(OC)cc4C3=O)c1)CC2`, the results for the Inhibition with Staphylococcus aureus and in the test with Escherichia coli were 5.74% and 2.05%, respectively.

Take `COc1ccc2c(c1)CCC(=Cc1cncc(Br)c1)C2=O`: the Inhibition is given as 0.4% in the test on Staphylococcus aureus and -0.04% with Escherichia coli.

Turning to `CC(C)(C)OC(=O)N1CC(=Cc2ccoc2)C(=O)/C(=C/c2ccoc2)C1`, the Inhibition in the test with Staphylococcus aureus was 3.94%; in the test with Escherichia coli, -5.28%.

Turning to `COc1ccc2c(c1)CCC(=Cc1cccnc1Br)C2=O`, the Inhibition in the test with Staphylococcus aureus is 11.61%; in the test on Escherichia coli it was -5.29%.

In the case of `COc1ccc2c(c1)C(=O)C(=Cc1cccnc1Cl)CC2`, the figures for the Inhibition in the test with Staphylococcus aureus and in the test with Escherichia coli were 6.88% and -2.48%, respectively.

In the case of `COc1ccc2c(c1)CCC(=Cc1ccncc1)C2=O`, the Inhibition is on record as 16.04% in the test on Staphylococcus aureus and 3.11% in the test with Escherichia coli.

For `COc1ccc2c(c1)C(=O)C(=Cc1ccoc1)CC2`, the Inhibition in the test on Staphylococcus aureus is 24.21%; with Escherichia coli it was 0.87%.

Consider `Cc1ccc(C=C2CN(C(=O)OC(C)(C)C)C/C(=C\c3ccc(C)cc3C)C2=O)c(C)c1`, for which the Inhibition in the test with Staphylococcus aureus was 9.56%; in the test on Escherichia coli it was -6.82%.

For `COc1ccc(/C=C/C(=O)c2ccc(OCc3ccc(Br)cc3)cc2)cc1OC`, the Inhibition with Staphylococcus aureus is recorded as -11.78%; with Escherichia coli it was -9.61%.

`COc1cccc2c1CCC(=Cc1cccc(C=C3CCc4c(OC)cccc4C3=O)c1)C2=O`: the Inhibition was -26.12% in the test on Staphylococcus aureus and -22.27% in the test with Escherichia coli.

In the case of `COc1cc2c(cc1OC)C(=O)C(=Cc1ccoc1)CC2`, the figures for the Inhibition in the test on Staphylococcus aureus and in the test with Escherichia coli were 22.02% and 2.08%, respectively.

`COc1ccc2c(c1)C(=O)C(=Cc1cccnc1)CC2`: the Inhibition in the test on Staphylococcus aureus is 17.94%; in the test on Escherichia coli, 4.25%.

As to `COc1ccc2c(c1)CCC(=Cc1ccoc1)C2=O`, the results for the Inhibition in the test with Staphylococcus aureus and in the test with Escherichia coli were 24.71% and 8.45%, respectively.

Take `COc1ccc2c(c1)C(O)C(=Cc1cccnc1Cl)CC2` (configuration not stated): the figures for the Inhibition in the test on Staphylococcus aureus and in the test on Escherichia coli were 5.45% and 4.12%, respectively.

As for `COc1ccc2c(c1)C(=O)C(=Cc1ccco1)CC2`, the Inhibition was 20.52% in the test with Staphylococcus aureus and 4.79% with Escherichia coli.

A word on the Inhibition: it is the drop in the measured response relative to a control, in per cent.
